This note sets out measurements from PubChem BioAssay (NCI).

Test systems include NCI-H23 lung; NCI-H226 lung; NCI-H322M lung; HOP-62 NSCLC; NCI-H460 lung; NCI-H522 lung; A549/ATCC NSCLC; 786-0 renal; COLO 205 colon; DU-145 prostate; K-562 leukemia; MALME-3M melanoma; MDA-MB-231 breast; RXF 393 renal; SF-268 CNS; SF-295 CNS; SF-539 CNS; UACC-257 melanoma; M14 melanoma; HCT-15 colon.
Assay in all cases: NCI-60 one-dose screen, 48 h (100 = growth as untreated, 0 = no growth, -100 = all killed)
Settings in all cases: 10 µM unless noted

Molecules are shown by their SMILES. About 83,000 compounds went through this panel and 20% of them were active in at least one assay; those are over-represented in the sample as a whole.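 Results are percent growth after 48 hours of single-concentration exposure. 100 means growth as in untreated cells, lower positive values show inhibition; negative values down to -100 show cell death.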 Values without a mark were called inactive. Calls of active or inactive are those of the source. How the source made its calls: active means growth percent below 10; inactive means the rest.

`CCc1[nH]nc(-c2ccc(OC)cc2)c1-c1ccccc1OCCN(CC)CC`: the growth in the experiment on NCI-H23 lung is 91.4%; with NCI-H226 lung it was 94.9%; in the experiment on NCI-H322M lung, 97.7%; in the experiment with HOP-62 NSCLC, 84.6%; with NCI-H460 lung, 103%; in the experiment on NCI-H522 lung it was 114%. Moreover, the growth in the experiment on A549/ATCC NSCLC was 93.2%; in the experiment with 786-0 renal, 74.7%; with COLO 205 colon, 77%; with DU-145 prostate, 102%; in the experiment with K-562 leukemia, 88.4%; in the experiment with MALME-3M melanoma, 95.5%. The growth was 99.2% in the experiment with MDA-MB-231 breast; 79.3% with RXF 393 renal; 89% in the experiment with SF-268 CNS; 85.7% with SF-295 CNS; 99% in the experiment on SF-539 CNS; 97.9% in the experiment with UACC-257 melanoma. The values for the growth in the experiment on M14 melanoma and in the experiment on HCT-15 colon were 87.1% and 105%, respectively.
`N#Cc1ccc(NC(=O)Nc2ccc(Oc3ccc(NC(=O)Nc4ccc(C#N)cc4)cc3)cc2)cc1`: the growth with NCI-H23 lung is -0.877% (active); in the experiment on NCI-H226 lung, 42.5%; with NCI-H322M lung, 61.8%; with HOP-62 NSCLC, 31.6%; in the experiment with NCI-H460 lung it was 18.9%; with NCI-H522 lung it was -33.4% (active). Moreover, the growth in the experiment with A549/ATCC NSCLC is 26.9%; in the experiment on 786-0 renal, 30.3%; with COLO 205 colon, -0.221% (active); in the experiment on DU-145 prostate it was 35.3%; with K-562 leukemia, 0.451% (active); in the experiment on MALME-3M melanoma it was 54.4%. Moreover, the growth with MDA-MB-231 breast was 53.5%; in the experiment with RXF 393 renal it was 83.2%; in the experiment on SF-268 CNS it was 42.1%; in the experiment on SF-295 CNS, 23.7%; with SF-539 CNS, 71%; with UACC-257 melanoma, 37%. The growth in the experiment on M14 melanoma is 26.2%; in the experiment on HCT-15 colon, 32.1%.
With `NC(=O)c1ccccc1NC(=O)c1ccccc1Cl`, the growth was 104% with NCI-H23 lung; 105% with NCI-H226 lung; 109% with NCI-H322M lung; 112% in the experiment on HOP-62 NSCLC; 114% with NCI-H460 lung; 96.5% in the experiment on NCI-H522 lung. Moreover, the growth with A549/ATCC NSCLC is 98.3%; with 786-0 renal it was 102%; with COLO 205 colon it was 121%; in the experiment on DU-145 prostate, 113%; in the experiment with K-562 leukemia it was 89.9%; in the experiment with MALME-3M melanoma, 130%. Also, the growth in the experiment on MDA-MB-231 breast was 99.6%; in the experiment on RXF 393 renal, 82.1%; in the experiment with SF-268 CNS, 108%; in the experiment with SF-295 CNS, 90.5%; with SF-539 CNS, 109%; with UACC-257 melanoma it was 88.7%. Also, the values for the growth with M14 melanoma and in the experiment on HCT-15 colon were 112% and 95.6%, respectively.
As for `N=C(N)/N=C(\CCc1nc2ccccc2[nH]1)c1nc2ccccc2[nH]1`, the growth in the experiment on NCI-H23 lung is 91.6%; in the experiment with NCI-H226 lung, 93.4%; with NCI-H322M lung, 118%; in the experiment on HOP-62 NSCLC it was 97%; with NCI-H460 lung it was 114%; in the experiment on NCI-H522 lung, 96%. The growth in the experiment on A549/ATCC NSCLC is 102%; with 786-0 renal, 107%; with COLO 205 colon, 103%; in the experiment on DU-145 prostate, 111%; with K-562 leukemia, 98.4%; in the experiment with MALME-3M melanoma it was 96.9%. Moreover, the growth was 100% in the experiment with MDA-MB-231 breast; 116% in the experiment on RXF 393 renal; 112% with SF-268 CNS; 120% in the experiment with SF-295 CNS; 97.1% in the experiment with SF-539 CNS; 109% in the experiment with UACC-257 melanoma. Also, the growth in the experiment with M14 melanoma is 96.4%; in the experiment with HCT-15 colon, 106%.
Take `Cc1cc(C)c2c(c1)N1OC(C2)C[C@H]1/C=C/c1ccccc1` (stereo not given in full): the growth was 88.5% with NCI-H23 lung; 77.6% in the experiment on NCI-H226 lung; 81.3% with NCI-H322M lung; 111% in the experiment with HOP-62 NSCLC; 112% with NCI-H460 lung; 84.7% in the experiment with NCI-H522 lung. Besides, the growth in the experiment with A549/ATCC NSCLC was 95.2%; with 786-0 renal, 102%; with COLO 205 colon it was 111%; in the experiment with DU-145 prostate, 117%; in the experiment with K-562 leukemia it was 88.2%; with MALME-3M melanoma, 103%. The growth is 101% in the experiment on MDA-MB-231 breast; 115% with RXF 393 renal; 107% in the experiment on SF-268 CNS; 108% in the experiment with SF-295 CNS; 111% in the experiment with SF-539 CNS; 113% with UACC-257 melanoma. The growth with M14 melanoma was 104%; with HCT-15 colon, 88.7%.
For the compound `COc1ncc(-c2ccc3nccc(C#CCN4CCN(S(C)(=O)=O)CC4)c3c2)cc1NS(=O)(=O)c1ccc(F)cc1F`, the growth with NCI-H23 lung was 6.7% (active); in the experiment with NCI-H226 lung, 9.35% (active); with NCI-H322M lung, -11.8% (active); in the experiment with HOP-62 NSCLC, 9.92% (active); in the experiment on NCI-H460 lung, 6.27% (active); in the experiment with NCI-H522 lung it was -1.57% (active). Besides, the growth in the experiment on A549/ATCC NSCLC was 5.73% (active); in the experiment on 786-0 renal, -8.36% (active); in the experiment on COLO 205 colon it was -55.1% (active); with DU-145 prostate, 17.9%; in the experiment on K-562 leukemia it was 8.7% (active); with MALME-3M melanoma, -32.3% (active). In addition, the growth with MDA-MB-231 breast was 10.5%; with RXF 393 renal, -23.5% (active); with SF-268 CNS, 6.1% (active); with SF-295 CNS it was 13%; with SF-539 CNS it was -16.1% (active); in the experiment with UACC-257 melanoma it was -4.75% (active). The values for the growth in the experiment with M14 melanoma and in the experiment on HCT-15 colon were -2.97% (active) and 10.4%, respectively.
For the compound `COc1ccccc1[C@H]1c2[nH]c3ccccc3c2C[C@H]2C(=O)N(CCCCCCC(=O)NO)CC(=O)N12`, the growth was 52.3% with NCI-H23 lung; 91.6% in the experiment on NCI-H226 lung; 76.1% with NCI-H322M lung; 50.2% in the experiment with HOP-62 NSCLC; 62.8% in the experiment on NCI-H460 lung; 10.5% in the experiment with NCI-H522 lung. Further, the growth with A549/ATCC NSCLC was 76.5%; with 786-0 renal, 89.4%; in the experiment on COLO 205 colon, 26.9%; in the experiment with DU-145 prostate, 43.7%; with K-562 leukemia, 11.3%; with MALME-3M melanoma it was -1.09% (active). The growth was 66% with MDA-MB-231 breast; 65.5% with RXF 393 renal; 94.3% with SF-268 CNS; 71.9% with SF-295 CNS; 40.2% in the experiment on SF-539 CNS; 26.5% in the experiment on UACC-257 melanoma. The values for the growth in the experiment with M14 melanoma and in the experiment on HCT-15 colon were 36.3% and 87.1%, respectively.
Turning to `Cc1cc(Cl)ccc1Nc1nc(C(F)(F)F)ccc1C(=O)NCC(=O)N/N=C/c1c(Cl)cccc1Cl`, the growth with NCI-H23 lung was 74.6%; in the experiment on NCI-H226 lung it was 89.5%; with NCI-H322M lung it was 80.9%; in the experiment with HOP-62 NSCLC, 102%; in the experiment on NCI-H460 lung, 80.7%; with NCI-H522 lung, 75.8%. Besides, the growth is 44.9% in the experiment with A549/ATCC NSCLC; 94.9% in the experiment with 786-0 renal; 87.3% with COLO 205 colon; 49.9% in the experiment on DU-145 prostate; 50.2% with K-562 leukemia; 92.2% in the experiment with MALME-3M melanoma. In addition, the growth was 61.6% with MDA-MB-231 breast; 107% in the experiment with RXF 393 renal; 31% in the experiment on SF-268 CNS; 54.2% with SF-295 CNS; 79.4% in the experiment on SF-539 CNS; 149% in the experiment on UACC-257 melanoma. Further, the growth with M14 melanoma was 75.8%; in the experiment on HCT-15 colon, 60.8%.
